Consider 50 compounds from PubChem BioAssay AID651820 (National Center for Advancing Translational Sciences (NCATS), 2012).

The campaign covered roughly 340,000 compounds. About 12,000 (3.5%) were called active. Inconclusive results (about 18%) are left out. Calls follow the shape of the dose curve; as a rule, active = well fitted inhibition curve with a large enough effect; inconclusive = small, poorly fitted or top-dose-only effect, or another doubt; inactive = no such curve, though single readings can be large or run the other way. The list comes from a sample in which actives are over-represented; it also holds similar structures and randomly drawn compounds.
% is scaled to controls: 0 for no effect and ±100 for the full control effect; potency is read from the fitted curve at half-maximal effect.

This assay is described as follows: qHTS Assay for Inhibitors of Hepatitis C Virus (HCV). The conditions noted are these: Huh7.5.1 HCVcc-Cre infection, luciferase reporter, 44 h; series mostly up to 41.8 µM; activity change, negative = inhibition: at the top concentration. The procedure, abridged: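 Luciferase read-out (15 sec integration) after a 15 min room-temperature substrate step quantifies HCVcc-Cre infection. Cells, 1,000 per well, had compound added 4 h post-plating, then virus at ~0.5 moi, and were cultured 44 h.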
(qHTS replaces the single test concentration by a dilution series.)
For `O=C(Cc1ccc(NC(=O)C2CCCN(C(=O)C3CCCCC3)C2)cc1)Nc1cccc(C(=O)N2CCCCC2)c1` (stereo not given), the activity change, negative = inhibition was -22.8% [at 8.37 µM] (inactive).
On to `Cc1ccc(C2=CSC3=NS(=O)(=O)CCN23)cc1C`, for which the “activity change, negative = inhibition” value was 2.87% (inactive).
Still for that read-out and setting: to `CCCCC/C=C/C1=CC(=O)C[C@H](c2ccc(Cl)cc2)C1` belongs -4.66% (inactive); to `CC(OC(=O)CNC(=O)c1cccc(F)c1)C(=O)NC1CCCCC1C` (stereo not given), -18.8% (inactive).
Turning to `COc1ccc2c(c1)O/C(=C\c1ccccc1O)C2=O`, the “activity change, negative = inhibition” value was 2.33% (inactive).
On the same count and under the same terms, in the case of `O=S1(=O)CSCS(=O)(=O)C1` it was 4.27% (inactive); in that of `COc1ccc(S(=O)(=O)N2CCOCC2)cc1NC(=O)COc1ccccc1`, -5.17% (inactive); in that of `N#Cc1c2c(c(-c3ccccc3)[nH]c1=O)CCCC2`, -1.49% (inactive).
Regarding `Cc1nn(-c2ccccc2)c(C)c1C(=O)OCC(=O)NC(=O)NC1CCCCC1`, the “activity change, negative = inhibition” value was -6.4% (inactive).
Same read-out and setting: in the case of `COc1ccc(-c2nc(CS(=O)(=O)CC(=O)NCc3cccc(Br)c3)c(C)o2)cc1` it was 8.12% (inactive); in that of `CCOC(=O)CCCNC(=O)CN1C(=O)NC(CCc2ccccc2)C1=O` (stereo not given), 12.1% (inactive).
On to `O=C(CSc1nc2ccccc2c(=O)n1-c1ccccc1F)N1CCOCC1`, for which the “activity change, negative = inhibition” value was 9.53% (inactive).
On the same count and under the same terms, to `O=C(O)c1ccccc1N=N/C(=N/Nc1cc(S(=O)(=O)O)ccc1O)c1ccccc1` belongs 3.51% (inactive); to `CC(=O)c1ccc(S(=O)(=O)Nc2ccc(-c3ccc4nncn4n3)cc2)cc1`, 6.1% (inactive).
Consider `C[C@H](OC(=O)n1ccnc1)[C@@H]1O[C@@]2(C)CCC[C@@H]1O2`, for which the “activity change, negative = inhibition” value was 4.05% (inactive).
The same measure, in the same setting: in the case of `Cc1ccc(C)c(S(=O)(=O)N(C)c2ccc(OC(=O)C3CCN(C(=O)c4ccc(F)cc4)CC3)cc2)c1` it was 11.6% (inactive).
`Clc1ccc(Nc2ccc3ccccc3n2)cc1`: the “activity change, negative = inhibition” value was -14.2% (inactive).
For the compound `Cc1ccc(-n2ncc3c(=O)n(-c4ccc(C)c(C)c4)c(-c4ccco4)nc32)cc1`, the Potency is 3.98 µM (active).
As to `Cc1ccc(NC(=O)c2cccc(S(=O)(=O)N3CCCc4ccccc43)c2)nc1`, the Potency is 10 µM (active).
As to `CN1CCN(CCCCOc2cccc3ccccc23)CC1`, the Potency was 10 µM (active).
As for `O=C(CSC1=NS(=O)(=O)c2cc(F)ccc2N1)Nc1ccccc1F`, the “activity change, negative = inhibition” value was 0.897% (inactive).
Still for that read-out and setting: in the case of `CC(C)(C)n1nnnc1C(c1ccc(F)cc1)N1CCN(Cc2ccc3c(c2)OCO3)CC1` (stereo not given) it was -0.102% (inactive); in that of `COc1ccccc1C(=O)c1ccccc1C(=O)c1ccccc1`, -3.41% (inactive).
For the compound `Cn1c2c(c(=O)n(C)c1=O)CN(Cc1ccco1)CN2`, the “activity change, negative = inhibition” value was 29.8% (inactive).
Turning to `Cc1noc(C)c1S(=O)(=O)N(C)C[C@H]1Oc2ccc(NC(=O)C3CCCCC3)cc2C(=O)N([C@H](C)CO)C[C@@H]1C`, the “activity change, negative = inhibition” value was -2.1% (inactive).
Turning to `Cn1c(=O)[nH]c(=O)c2c1nc(N1CCN(C(c3ccccc3)c3ccccc3)CC1)n2CCO`, the Potency was 10 µM (active).
On to `Cc1cc(-c2cccs2)nc(-n2cccc2)n1`, for which the Potency was 5.01 µM (active).
As for `CCOC(=O)c1sc2nc(SC)nc(-c3ccccc3)c2c1N`, the “activity change, negative = inhibition” value was -1.48% (inactive).
On the same count and under the same terms, in the case of `CC(C)(CCl)C(=O)Nc1ccc(Sc2ccc(F)cc2)cc1` it was -12.8% (inactive); in that of `O=C(CSc1nc2[nH]ncc2c(=O)n1-c1ccccc1)N1CCCc2ccccc21`, -4.01% (inactive).
With `Cc1cccc(NC(=O)c2ccc(COc3ccccc3[N+](=O)[O-])o2)n1`, the Potency is 25.1 µM (active).
`O=C(Cn1cnc2ccccc2c1=O)Nc1cccc(S(=O)(=O)N2CCCCC2)c1`: the Potency is 11.2 µM (active).
For `N#C/C(=C\c1ccc(-c2cccc([N+](=O)[O-])c2)o1)C(=O)NCCN1CCOCC1`, the Potency is 14.1 µM (active).
As to `CCCCN1CC(CO)Oc2cccc(F)c2S1(=O)=O` (stereo not given), the “activity change, negative = inhibition” value was -3.74% (inactive).
The same measure, in the same setting: to `c1ccc2c(CNn3cnnc3)cccc2c1` belongs 0.47% (inactive); to `COc1cc(C(c2c(NC(=O)c3ccco3)sc(C)c2C)N2CCOCC2)cc(OC)c1OC` (stereo not given), 5.51% (inactive); to `O=C(CNS(=O)(=O)c1ccc2c(c1)OCCCO2)N1CCN(c2ccc(F)cc2)CC1`, -5.91% (inactive).
As for `Cc1ccc(NC(=O)CN(C)CC(=O)Nc2cccc(F)c2)cc1[N+](=O)[O-]`, the Potency is 5.62 µM (active).
The same measure, in the same setting: in the case of `O=C(COC(=O)c1ccc(F)cc1)Nc1nc2ccc([N+](=O)[O-])cc2s1` it was “inactive”.
As to `CCOc1ccc(S(=O)(=O)Nc2cccc(C(=O)NCC3(N4CCCCC4)CCCCC3)c2)cc1`, the Potency is 12.6 µM (active).
Consider `C[C@H](O)[C@@H]1C(=O)N2CCc3ccc(N4CCOCC4)cc3[C@@H]2C[C@@H]1N(C)C(=O)C(C)(C)C`, for which the activity change, negative = inhibition was -22.9% [at 8.37 µM] (inactive).
On the same count and under the same terms, to `O=c1c2c(nc3n1CCCCC3)sc1c(O)cccc12` belongs -3.44% (inactive).
On the same count and under the same terms, in the case of `Cc1cccc(C)c1OCC(O)CN1CCCCC1` (stereo not given) it was -1.28% (inactive).
As for `COc1ccc(OCCCON2C(=O)c3ccccc3C2=O)cc1`, the “activity change, negative = inhibition” value was 5.92% (inactive).
With `COc1ccc(NC(=O)CCCNC(=O)Cn2cnc3sc4c(c3c2=O)CCCC4)cc1OC`, the “activity change, negative = inhibition” value was -21% (inactive).
Turning to `CCC1(C)Cc2c(sc3nc(SC)nc(N)c23)CO1` (stereo not given), the “activity change, negative = inhibition” value was -16.9% (inactive).
The same measure, in the same setting: in the case of `CCN(CC)S(=O)(=O)c1ccc(N2CCOCC2)c(NC(=O)c2ccc(=O)n(C)n2)c1` it was 2.92% (inactive).
In the case of `Cc1ccc(NC(=O)COC(=O)CN2CCCCCC2=O)c(C)c1`, the “activity change, negative = inhibition” value is 4.62% (inactive).
On to `CCCC(O)(c1ccccc1)C(c1ccccc1)c1ccccn1` (stereo not given), for which the “activity change, negative = inhibition” value was 4.16% (inactive).
Same read-out and setting: to `CNC(=O)N1c2ccccc2C=Cc2ccccc21` belongs 2.06% (inactive).
